Source: PubChem BioAssay (National Center for Advancing Translational Sciences (NCATS))
Sampled rows, rich in hits. Any-hit rate of the full collection: about 2.9%.
HEK293 cAMP ctrl: qHTS Assay for Agonists of the Thyroid Stimulating Hormone Receptor: Activators of Intracellular cAMP Concentrations in Parental HEK 293 | parental HEK293 CNG cAMP sensor, membrane potential fluorescence | Potency, µM (top dose mostly 57.1 µM), for the others: at the top dose activation, actives largely listed as activators | 2.5% of 73,000 active | AID 938, 2007; active means well fitted activation curve with a large enough effect; inconclusive means small, poorly fitted or top-dose-only effect; inactive means no such curve, though single readings can be large or run the other way; further: % of control where 0% means no effect; nearly all actives have a fitted effect of over 55% in size
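Parental HEK 293 cells stably expressing a modified CNG channel (no TSHR) report cAMP rise as membrane depolarization. Membrane potential dye with 100 uM RO 20-1724 was loaded for 60 min at room temperature, then compound added for 30 min; fluorescence read at 590 nm.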
TSHR agonist: qHTS Assay for Agonists of the Thyroid Stimulating Hormone Receptor; HEK293-CNG-TSHR cells (CNG channel as cAMP sensor), membrane potential dye, cAMP; 0.48% of 73,000 active; Potency, µM (titrated, usually from 57.1 µM), without a hit: at the top dose activation, actives largely listed as activators; Thyrotropin receptor (Homo sapiens), P16473; active means well fitted activation curve with a large enough effect in the main read-out, with a control signal flat, not every such curve was filed as active; inconclusive means small, poorly fitted or top-dose-only effect, or a change in a side signal; inactive means no such curve, though single readings can be large or run the other way; % of control where 0% means no effect;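 further: the control signal comes from parental cells without the receptor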
Target sequence (P16473 whole entry, looked up): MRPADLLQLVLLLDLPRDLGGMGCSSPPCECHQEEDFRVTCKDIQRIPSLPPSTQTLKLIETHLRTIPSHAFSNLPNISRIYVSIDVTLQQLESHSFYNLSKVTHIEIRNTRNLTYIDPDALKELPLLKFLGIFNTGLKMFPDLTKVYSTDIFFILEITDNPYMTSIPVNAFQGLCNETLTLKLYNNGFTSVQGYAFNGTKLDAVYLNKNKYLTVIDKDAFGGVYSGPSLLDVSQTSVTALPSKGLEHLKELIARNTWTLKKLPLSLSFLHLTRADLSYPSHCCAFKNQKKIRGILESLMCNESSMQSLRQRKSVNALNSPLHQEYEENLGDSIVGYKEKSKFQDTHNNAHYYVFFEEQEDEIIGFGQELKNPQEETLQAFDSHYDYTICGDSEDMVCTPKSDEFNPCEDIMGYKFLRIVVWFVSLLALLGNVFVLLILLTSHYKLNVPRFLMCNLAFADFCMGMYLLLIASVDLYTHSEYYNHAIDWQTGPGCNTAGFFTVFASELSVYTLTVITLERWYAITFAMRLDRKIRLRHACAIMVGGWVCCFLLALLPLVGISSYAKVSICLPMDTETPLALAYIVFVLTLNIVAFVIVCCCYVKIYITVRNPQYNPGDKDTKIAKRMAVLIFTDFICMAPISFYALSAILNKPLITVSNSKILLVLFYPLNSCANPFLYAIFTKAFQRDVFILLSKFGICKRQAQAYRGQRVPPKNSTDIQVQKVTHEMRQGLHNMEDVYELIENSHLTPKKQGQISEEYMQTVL
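cAMP rise detected as CNG-channel membrane depolarization by fluorescent dye (emission 590 nm), 30 min after compound, following 60 min dye loading containing 100 uM RO 20-1724 at room temperature. Cells: TSHR/CNG HEK 293, with parental CNG HEK 293 as control.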
An asterisk follows results filed as active; u = inconclusive; x = no result shown; ! = repeats disagree; [ ] = dose if it differs, or a comment. Potency means the concentration at half of the fitted maximal effect.

SMILES	HEK293 cAMP ctrl	TSHR agonist
CCC(=O)Nc1cccc(NC(=O)c2cc3ccccc3o2)c1	8.0%	13.9%
CN(Cc1cc(C(C)(C)C)cc(Br)c1O)Cc1cc(C(C)(C)C)cc(Br)c1O	16.0%[11.4 µM]	-1.8%[11.4 µM]
Cc1cccc(OCc2nnc(SCC(=O)Nc3sc(C)c(C)c3C#N)n2C)c1	-1.2%	12.7%
COCCn1c(=O)c(CCc2ccccc2)nc2cnc(Oc3cccc(Cl)c3)nc21	20.4%	3.5%
COC(=O)[C@H](Cc1ccccc1)NC(=O)[C@]1(C)C[C@H]1[C@H](NC(=O)OCc1ccccc1)c1ccccc1	5.01µM*	u
O=C1OC(C2=CCCCC2)=NC12CC2	4.5%[11.4 µM]	3.2%[11.4 µM]
O=C(C1CCN(S(=O)(=O)c2ccc3ccccc3c2)CC1)N1CCN(c2ncccn2)CC1	25.1µM*	u
COC(=O)[C@@]1(Cc2ccccc2)C=C[C@@H](C)N1C(=O)c1ccccc1	31.6µM*	u
CCn1c(SCc2nnc(-c3ccccc3)o2)nc2c1c(=O)n(C)c(=O)n2C	13.5%	0.7%
O=C(O)Cc1[nH]cnc1C(=O)O	4.4%[11.4 µM]	-2.1%[11.4 µM]
CCCn1c(SCC(=O)N2CCN(c3ccccc3)CC2)nc2ccccc2c1=O	27.2%	5.01µM*
CCc1nnc(NC(=O)c2ccc(OC)cc2OC)s1	25.1µM*	u
Nc1nnnn1/N=C/c1ccccc1OCc1ccc(Cl)cc1Cl	31.6µM*	u
O=C(NC1CCCCC1)N(Cc1ccccc1)Cc1ccco1	15.8µM*	u
COc1ccc2nc(C)cc(N3CC(C)OC(C)C3)c2c1 (stereo unspecified)	15.8µM*	u
Cc1ccc2c(Cl)cc(Cl)c(OCc3c(C)noc3C)c2n1	15.8µM*	u
CC[C@]1(O)C[C@H]2CN(CCc3c([nH]c4ccccc34)[C@](C(=O)OC)(c3cc4c(cc3OC)N(C=O)[C@H]3[C@@](O)(C(=O)OC)[C@H](OC(C)=O)[C@@]5(CC)C=CCN6CC[C@]43[C@H]65)C2)C1	14.9%	7.7%
O=C(CSc1nc2ccccc2nc1SCC(=O)N1CCCCC1)N1CCCCC1	17.3%	25.1µM*
COc1ccc(-c2cc(C(=O)N3CCCc4ccccc43)no2)cc1	20µM*	u
CN(C)c1ncc2nc(-c3cccs3)c(=O)n(CCc3ccccc3)c2n1	21.8%	-0.3%
N[C@@H](C(=O)O)[C@H](O)C(=O)O	1.6%	10.3%
COc1ccc(-c2cc(C(F)(F)F)n3ncc(C(=O)NCC4CCCO4)c3n2)cc1OC (stereo unspecified)	13.3%	x
COC(=O)[C@H]1C[C@@H]1[C@H](NC(=O)OCc1ccccc1)c1ccccc1	20.8%	x
CCCCCCC#Cc1cc(OC)c(OC)cc1C(N1CC(C)c2ccccc21)N1CC(C)c2ccccc21 (stereo unspecified)	11.4%[11.4 µM]	-5.2%[11.4 µM]
C[C@@H]1NCC[C@H](CC(=O)O)[C@H]1CC(=O)O	1.4%[11.4 µM]	-8.0%[11.4 µM]
SMILES	HEK293 cAMP ctrl	TSHR agonist
CN(C)CCNS(=O)(=O)N(C)C	9.3%[11.4 µM]	0.9%[11.4 µM]
O=C(O)c1ccc(Cl)c(S(=O)(=O)Nc2ccccc2F)c1	-0.7%	-1.0%
COc1ccccc1N1CCN(C(c2cccs2)c2nnnn2C2CCCC2)CC1 (stereo unspecified)	12.6µM*	u
CS(=O)(=O)c1ccc(/C=N\NC(N)=S)cc1	7.6%[11.4 µM]	0.9%[11.4 µM]
CCOC(=O)c1cc2c(ccn2C)n1CC(=O)N1CCN(c2ccccc2)CC1	3.1%	-5.6%
Cc1cc(N2CCN(C(=O)c3ccco3)CC2)nc(-c2ccccc2)n1	3.4%	0.8%
CCOC(=O)CCN1C(=O)[C@H]2[C@H]3[C@H](O)[C@H](O)C/C(=N/NC(=O)OCC)[C@H]3CC[C@@H]2C1=O	5.8%[11.4 µM]	2.9%[11.4 µM]
c1ccc2c[n+](Cc3ccnc4ccccc34)ccc2c1	2.4%[11.4 µM]	0.4%[11.4 µM]
CC(C)(C)NS(=O)(=O)c1ccc(OCC(=O)Nc2ccc3c(c2)OCCO3)cc1	0.0%	-0.7%
CCOC(=O)c1c(C)c(C(=O)Nc2cc(F)ccc2F)c(C)n1C	7.94µM*	u
COC(=O)C1=C(C)N(Cc2ccccc2)[C@]23O[C@](C(=O)OC)(C(=O)N2C1c1ccccc1)C1CCOC(=O)C13 (stereo partly specified)	0.5%[11.4 µM]	-1.2%[11.4 µM]
c1ccc(-c2nnn(CCN3CCCCC3)n2)cc1	9.0%[11.4 µM]	1.4%[11.4 µM]
Brc1ccc2c(c1)c1nc3ccccc3nc1n2CCN1CCOCC1	14.4%	-29.1%
CCCCN1CCCCC1C(=O)Nc1c(C)cc(C)cc1C (stereo unspecified)	20µM*	u
Cc1cc2ncn(CC(=O)O)c2cc1C	21.5%[11.4 µM]	2.1%[11.4 µM]
CC(C)(C)n1nnnc1C(c1cccs1)N(Cc1ccccc1)Cc1ccco1 (stereo unspecified)	15.8µM*	u
COc1ccc(CCn2c(C)cc(C(=O)CSc3nnc(N)s3)c2C)cc1	25.1µM*	u
COc1ccc2nc(C)cc(N3CCOCC3)c2c1	15.1%	9.3%
O=S1(=O)N[C@H]2CC[C@@H]3NS(=O)(=O)N[C@H]4CC[C@H](N1)N4S(=O)(=O)N23	4.4%[11.4 µM]	6.6%[11.4 µM]
O=S(=O)(c1ccc(Oc2ccc(Br)cc2F)nc1)N1CCCCC1	25.1µM*	u
FC(F)(F)c1cc(-c2ccccc2)nc(N2CCCCC2)n1	4.2%	7.7%
Cc1cnc(CNc2ccnc(-c3ccccc3CN(C)C)n2)cn1	2.0%	4.9%
CCC1Oc2ccc(C)cc2N(CC(=O)NCCC2=CCCCC2)C1=O (stereo unspecified)	6.31µM*	u
O[C@@H](c1cc(-c2ccc(Cl)cc2)nc2ccccc12)[C@@H]1CCCCN1	-12.6%[11.4 µM]	-0.3%[11.4 µM]
O=C(Nc1cccc(Br)c1)c1cc2ccccc2o1	25.1µM*	u
SMILES	HEK293 cAMP ctrl	TSHR agonist
COCCN(CCOC)c1ncc(Cl)c(C(=O)c2c(C)cc3ccccn23)n1	31.6µM*	u
CN(C)Cc1ccccc1-c1nc(NC2CCNCC2)c2ccccc2n1	-9.1%	2.9%
COc1ccc2[nH]cc(CCNc3nc(-c4cccnc4)nc4ccccc34)c2c1	-23.7%	3.98µM*
CC[C@H](NC(=O)c1c(C)c(-c2ccccc2)nc2ccccc12)c1ccccc1	15.8µM*	u
CC1CCCC(C)N1C(=O)c1cc(-c2cccs2)on1 (stereo unspecified)	15.7%	20µM*
Cc1csc(NC(=O)CSc2nc(C)cs2)n1	8.7%	-2.2%
COc1ccc(NC(=O)CSc2nnc(N)s2)cc1	23.5%	3.3%
c1ccc(-c2nn3c(C4COc5ccccc5O4)nnc3s2)cc1 (stereo unspecified)	8.6%	19.5%
CCC(=O)N1CCN(c2ccccc2NC(=O)COc2ccccc2Cl)CC1	22.6%	x
COCCn1c(C)cc(C(=O)CSc2nc(C)cc(C)c2C#N)c1C	17.4%	x
COc1ccc(-c2nc(C#N)c(N3CCCCCC3)o2)cc1	20.9%	52.9%
O=C1C=CC(=O)C2=C1C1c3ccccc3C2c2ccccc21	-1.8%	-5.2%
O=C(CSc1nnc(-c2ccco2)n1Cc1ccccc1)c1ccccc1	18.8%	3.1%[11.4 µM]
CC(C)Sc1nc2c(c(=O)[nH]c(=O)n2C)n1CCc1ccccc1	25.4%	x
O=C(c1ccc2c(c1)OCO2)N1CCN(c2ccc(Cl)cc2)CC1	6.1%	x
O=C(O)CCCC(=O)OCCCCc1cccs1	5.0%	1.7%
COc1ccccc1-n1cnnc1SCC(=O)Nc1ncc(Cl)cc1Cl	-5.7%	0.3%
